Assay results taken from PubChem BioAssay AID463195 (Sanford-Burnham Center for Chemical Genomics, 2010).
In all, about 330,000 compounds went through this assay and about 4,600 (1.4%) were called active. Many of the other results were omitted from the sample, so actives are more common in it than they were. Values without a mark were called inactive.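 The calls were made as follows: active = inhibition of 40% or more at the single tested concentration; inactive = the rest.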

Experiment: growth inhibitors of isogenic TIM10 control yeast, primary screen, counter-screen for tim10-1 yeast inhibitor project, luminescence, uHTS (AID 463195);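 also: wild-type TIM10 isogenic control strain grown at permissive 25 °C; 0% = DMSO yeast wells and 100% = minimal medium wells without yeast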
Settings: S. cerevisiae TIM10 strain growth, BacTiter-Glo luminescence, 24 h; at 10 µM; hits give high values

With O=C(CN1CCN(c2nc(-c3ccccc3)cs2)CC1)NCc1ccc2c(c1)OCO2 as the compound, how does the inhibition read?
The inhibition was 18.3%.

With CC(=O)C[C@H](O)CC(=O)[C@@H]1OC(=O)[C@@H](C)C/C=C\Cc2ccccc21 as the compound, how does the inhibition read?
Its inhibition is 4.22%.

Which inhibition does the source give for O=C(COc1ccccc1Cl)Nc1ccccc1C(=O)NC1CC1 here?
The inhibition was 4.12%.

Which inhibition does the source give for CCSc1ccccc1C(=O)NCc1ccc(OC)cc1 here?
The inhibition was -1.39%.

With Cc1ccc2nc(-c3ccc(SCC(=O)Nc4cc(C)on4)nc3)[nH]c2c1 as the compound, how does the inhibition read?
Its inhibition is 42.6% (active).

With NC(=O)NC(=O)C(OC(=O)CCNS(=O)(=O)c1ccccc1)c1ccccc1 (stereo unspecified) as the compound, how does the inhibition read?
The inhibition was 14.9%.

Which inhibition does the source give for Cc1ccc(F)cc1NC(=O)N1CCCN(c2ccc(C(F)(F)F)cn2)CC1 here?
Its inhibition is 21.2%.

Which inhibition does the source give for CCCCn1c(N)c(N(CCOC)C(=O)c2cccc(S(=O)(=O)N3CCCCC3)c2)c(=O)[nH]c1=O here?
The inhibition was -2.98%.

With CSc1nnc2ccc(-c3ccc(C)cc3)nn12 as the compound, how does the inhibition read?
Its inhibition is 7.14%.

With Cc1cc2cc(CNC(=O)c3ccc(S(=O)(=O)N4CCOCC4)cc3)ccc2[nH]1 as the compound, how does the inhibition read?
The inhibition was 7.18%.

With CCOC(=O)CNC(=O)CSc1ncccc1-c1nc2ccccc2[nH]1 as the compound, how does the inhibition read?
The inhibition was 97.9% (active).

Which inhibition does the source give for N/C(=N\OC(=O)Nc1ccc(Cl)c(Cl)c1)c1ncc(C(F)(F)F)cc1Cl here?
Its inhibition is 71.5% (active).

With COC(=O)[C@@H]1CC[C@H](C)[C@@H](c2ccc(C)cc2)N1C(=O)c1ccc(/C=N/O[C@H](C)c2cn([C@@H]3COC[C@H]3O)nn2)cc1 as the compound, how does the inhibition read?
The inhibition was -0.068%.

With Cc1cc(C(=O)CC#N)c(C)n1CC(F)(F)F as the compound, how does the inhibition read?
Its inhibition is -1.63%.

With O=C(Nc1ccc(-c2csc(Nc3cccc(C(F)(F)F)c3)n2)cc1)c1cccc(C(F)(F)F)c1 as the compound, how does the inhibition read?
Its inhibition is 14.2%.

For CCCCNC(=S)N/N=C1\CCCCc2ccccc21, which inhibition is on record?
Its inhibition is 48.2% (active).

With COc1ccc(CCNC(=O)COC(=O)Cc2cccc(F)c2)cc1 as the compound, how does the inhibition read?
Its inhibition is 7.57%.

With COCCCC1CCN(C(=O)C2CCC(=O)N(C3CCCCCC3)C2)CC1 (stereo unspecified) as the compound, how does the inhibition read?
Its inhibition is 2.49%.

For CC(=O)Nc1ccc(/C=C/C(=O)c2ccccc2)cc1, which inhibition is on record?
The inhibition was 26.1%.

For Nc1ncnc2c1ncn2[C@@H]1O[C@H](CNS(=O)(=O)c2ccc(-c3ccno3)s2)[C@@H](O)[C@H]1O, which inhibition is on record?
The inhibition was -1.72%.

Which inhibition does the source give for COc1cccc(CNc2nc(C(F)(F)F)nc3ccccc23)c1 here?
The inhibition was 44.2% (active).

With CC(=NCc1ccc2c(c1)OCO2)C1=C(O)c2ccccc2C1=O as the compound, how does the inhibition read?
The inhibition was 70.5% (active).

For COc1ccccc1CNC(=O)COc1ccc(C)nc1[N+](=O)[O-], which inhibition is on record?
The inhibition was 9.85%.

Which inhibition does the source give for COc1ccc2[nH]cc(CCN3C(=O)c4ccc(C(=O)O)cc4C3=O)c2c1 here?
Its inhibition is -1.99%.

Which inhibition does the source give for S=c1[nH]nc(CSCc2ccc(Cl)cc2Cl)n1-c1ccccc1 here?
The inhibition was 38.8%.

With COc1ccc(NS(=O)(=O)c2ccc(F)cc2F)cn1 as the compound, how does the inhibition read?
Its inhibition is -5.52%.
